{
  "source": "PubChem BioAssay (NCATS)",
  "note": "Records with an inconclusive call do not appear. Activity calls are given as the source filed them. Calls come from the whole dose curve; as a rule, active = well fitted inhibition curve with a large enough effect; inconclusive = small, poorly fitted or top-dose-only effect, or effect the other way; inactive = flat fitted curve, though single readings scatter.",
  "data": [
    {"target": "ATP-dependent 6-phosphofructokinase (Trypanosoma brucei brucei) (UniProt O15648)", "sequence (O15648 whole entry, looked up)": "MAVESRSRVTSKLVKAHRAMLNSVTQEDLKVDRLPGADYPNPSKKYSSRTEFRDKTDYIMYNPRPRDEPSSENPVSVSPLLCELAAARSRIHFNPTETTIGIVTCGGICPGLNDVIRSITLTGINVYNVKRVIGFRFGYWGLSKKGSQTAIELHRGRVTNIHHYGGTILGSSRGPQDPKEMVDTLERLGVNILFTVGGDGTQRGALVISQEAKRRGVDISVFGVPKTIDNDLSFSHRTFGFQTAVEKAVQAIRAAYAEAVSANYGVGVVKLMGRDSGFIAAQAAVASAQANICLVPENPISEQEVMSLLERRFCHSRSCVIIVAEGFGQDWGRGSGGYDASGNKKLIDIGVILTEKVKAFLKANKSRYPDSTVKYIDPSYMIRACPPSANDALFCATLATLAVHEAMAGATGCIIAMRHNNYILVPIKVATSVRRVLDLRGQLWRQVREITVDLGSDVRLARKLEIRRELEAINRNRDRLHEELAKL", "experiment": "qHTS Assay to Find Inhibitors of T. brucei phosphofructokinase: hit validation (AID 492961);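 note: luminescence reports ADP formed as PFK phosphorylates fructose-6-phosphate with ATP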", "details": "T. brucei PFK, ADP-Glo luminescence; series mostly up to 51.4 µM", "summary_of_the_method": "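Compounds titrated; %activity normalized to 0x and 1x enzyme controls, curve-fitted. Readout: ADP-Glo luminescence after 45 min room-temperature reaction of 1.25 nM PFK, 0.1 mM ATP, 0.5 mM F6P, pH 8.0.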", "values": [
      {"smiles": "NC(CS)C(=O)O", "note": "(stereo not drawn)", "outcome": "inactive"},
      {"smiles": "CN1CCC(=C2c3ccccc3Sc3ccccc32)CC1", "outcome": "inactive"},
      {"smiles": "C[C@H](O)C(=O)Nc1c(I)c(C(=O)NC(CO)CO)c(I)c(C(=O)NC(CO)CO)c1I", "outcome": "inactive"},
      {"smiles": "C[C@]12CCC(=O)C=C1CC[C@H]1[C@@H]3CC[C@](O)(C(=O)CO)[C@@]3(C)C[C@H](O)[C@@]12F", "outcome": "inactive"},
      {"smiles": "COc1cccc(CCc2ccccc2OCC(CN(C)C)OC(=O)CCC(=O)O)c1", "note": "(stereo not drawn)", "outcome": "inactive"},
      {"smiles": "CCCCCCCCCCCCCCCC[N+](C)(C)CCN(Cc1ccc(OC)cc1)c1ncccn1", "outcome": "inactive"},
      {"smiles": "NCCC(O)(P(=O)(O)O)P(=O)(O)O", "outcome": "inactive"},
      {"smiles": "CCCCOc1ccc(C(=O)CCN2CCCCC2)cc1", "outcome": "inactive"},
      {"smiles": "CC(C)N=C(N)/N=C(\\N)Nc1ccc(Cl)cc1", "outcome": "inactive"},
      {"smiles": "CCCOC(C(=O)OC1CCN(C)CC1)(c1ccccc1)c1ccccc1", "outcome": "inactive"},
      {"smiles": "CCOc1ccc(NC(=O)CC(C)O)cc1", "note": "(stereo not drawn)", "outcome": "inactive"},
      {"smiles": "OCc1ccccc1O", "outcome": "inactive"},
      {"smiles": "Cc1ccnc(NS(=O)(=O)c2ccc(N)cc2)n1", "outcome": "inactive"},
      {"smiles": "CC(=O)OCC(=O)NCCCOc1cccc(CN2CCCCC2)c1", "outcome": "inactive"},
      {"smiles": "c1ccc(OCc2ccc(CCCN3CCOCC3)cc2)cc1", "outcome": "inactive"},
      {"smiles": "CCOC(=O)n1ccn(C)c1=S", "outcome": "inactive"},
      {"smiles": "CCN(CC)CCOC(=O)C(c1ccccc1)C1CCCCC1", "note": "(stereo not drawn)", "outcome": "inactive"},
      {"smiles": "Cc1c(C(C)C)c(=O)n(-c2ccccc2)n1C", "outcome": "inactive"},
      {"smiles": "O=C1[C@H]2CCCC[C@H]2C(=O)N1CCCCN1CCN(c2nsc3ccccc23)CC1", "outcome": "inactive"},
      {"smiles": "COc1cc(C(=S)N2CCOCC2)cc(OC)c1OC", "outcome": "inactive"},
      {"smiles": "CCCN1CCCC[C@H]1C(=O)Nc1c(C)cccc1C", "outcome": "inactive"},
      {"smiles": "CC[N+](CC)(CCNC(=O)C(=O)NCC[N+](CC)(CC)Cc1ccccc1Cl)Cc1ccccc1Cl", "outcome": "inactive"},
      {"smiles": "O=c1c(-c2ccccc2)c1-c1ccccc1", "outcome": "inactive"},
      {"smiles": "CO/N=C1\\CN(c2nc3c(cc2F)c(=O)c(C(=O)O)cn3C2CC2)CC1CN", "note": "(stereo not drawn)", "outcome": "inactive"},
      {"smiles": "CN=C(NC#N)NCCSCc1csc(N=C(N)N)n1", "outcome": "inactive"},
      {"smiles": "CCCCCCCCCCCCCCNCCO", "outcome": "inactive"},
      {"smiles": "C[C@@H](CN(C)C)CN1c2ccccc2Sc2ccccc21", "outcome": "inactive"},
      {"smiles": "CCCCCCCCCCOCC(O)CN", "note": "(stereo not drawn)", "outcome": "inactive"},
      {"smiles": "C[C@H]1[C@H](NC(=O)/C(=N/OC(C)(C)C(=O)O)c2csc(N)n2)C(=O)N1S(=O)(=O)O", "note": "(stereo in doubt)", "outcome": "inactive"},
      {"smiles": "CCCCC1=NC2(CCCC2)C(=O)N1Cc1ccc(-c2ccccc2-c2nn[nH]n2)cc1", "outcome": "inactive"},
      {"smiles": "CC(=O)c1ccc2c(c1)N(CCCN1CCC(CCO)CC1)c1ccccc1S2", "outcome": "inactive"},
      {"smiles": "COc1c(C)c2c(c(O)c1C/C=C(\\C)CCC(=O)O)C(=O)OC2", "outcome": "inactive"},
      {"smiles": "O=C(OCCOCCO)c1ccccc1Nc1cccc(C(F)(F)F)c1", "outcome": "inactive"},
      {"smiles": "C[C@@H]1C[C@H]2[C@@H]3CCC4=CC(=O)C=C[C@]4(C)[C@@]3(F)[C@@H](O)C[C@]2(C)[C@H]1C(=O)CO", "outcome": "inactive"},
      {"smiles": "O=C1OCCN1/N=C/c1ccc([N+](=O)[O-])o1", "outcome": "inactive"},
      {"smiles": "COc1cc2c(cc1OC)C(=O)C(CC1CCN(Cc3ccccc3)CC1)C2", "note": "(stereo not drawn)", "outcome": "inactive"},
      {"smiles": "CCOC(=O)c1cccc(N)c1", "outcome": "inactive"},
      {"smiles": "CCCCc1nc(Cl)c(CO)n1Cc1ccc(-c2ccccc2-c2nn[nH]n2)cc1", "outcome": "inactive"}
    ]}
  ]
}
